Like-named read-outs stand apart in the source and are kept apart here. The whole screen tested about 13,000 compounds, of which about 3,200 (25%) showed an effect of 50% or more. This is one part of the list.
Test system: P. falciparum stage V gametocytes
Design: BacTiter-Glo ATP luminescence viability of purified stage V gametocytes in 384-well plates, per cent inhibition versus DMSO
Details: 48 h, 5 µM, inhibitor

SMILES	% Inhibition	% Inhibition (% Inhibition)
O=C(NC1CCN(Cc2cccc(C(F)(F)F)c2)CC1)c1ccc(-c2cccc(C(F)(F)F)c2)s1 [TCMDC-134363]	23.99%	
Cc1cccc2nc(-c3cccc(-c4cccc(CNCCc5ccncc5)c4)c3)[nH]c12.O=C(O)C(F)(F)F [TCMDC-132844]	3.347%	
Nc1c(Cl)cc(C(O)CNCCCCCCOCCc2ccc(CO)s2)cc1Cl (stereo not drawn) [TCMDC-132092]	55.37%	
CC(C)(C)CC(C)(C)c1ccc(O)c(CNC2CCCCC2)c1 [TCMDC-137604]	41.75%	
CC(C)C[C@H](NC(=O)c1ccc(OCCN2CCOCC2)cc1)C(=O)N[C@H](/C=N/NC(=O)OC(C)(C)C)CCc1ccccc1 [TCMDC-136028]	-97.84%	
COc1ccc(C(=O)N2CCC3(CC2)C(=O)N(CC(=O)NCC2CCCCC2)CN3c2ccccc2)cc1 [TCMDC-125171]	3.565%	
O=c1cc(NCCCNCc2cc3ccc(Br)cc3s2)[nH]c2ccccc12 [TCMDC-140332]	-45.39%	
Cc1ccc(NC(=O)c2cccc(CN3CCCN(Cc4cccc(O)c4)CC3)c2)cc1F [TCMDC-135959]	-11.31%	
Cc1cc(NCCC(=O)Nc2ccccc2)nc(NCCc2ccc(F)cc2)n1 [TCMDC-134783]	44.82%	
Oc1ccc(CCNc2nc(NCc3ccccc3-c3ccccc3)nc(N3CCCNCC3)n2)cc1 [TCMDC-133386]	28.34%	
N=c1c(C(=O)NCc2ccccc2)cc2c(=O)n3ccccc3nc2n1CCc1ccccc1 [TCMDC-124378]	0.2894%	
Cc1c(S(=O)(=O)Nc2ccc3ccn(CCN(C)C)c3c2)sc2ccc(Cl)cc12 [TCMDC-139126]	-31.84%	
CS(=O)(=O)c1ccc(CCNCc2ccc(-c3ccc(CN(C(=O)C4CC(=O)c5ccccc54)C4Cc5ccccc5C4)cc3)nc2)cc1 (centres unmarked) [TCMDC-141509]	97.27%	
Oc1ccc(CCNCCCCCCNCCCc2ccc(Cl)cc2)cc1O [TCMDC-131264]	107.9%	
COc1ccc2nc(Nc3nc4ccncc4[nH]3)sc2c1 [TCMDC-131950]	20.19%	
Cn1c(C2CC3CCC(C2)N3CC2CCC(NC(=O)/C=C/c3ccc(Cl)c(Cl)c3)CC2)nc2ccccc21 (stereo not drawn) [TCMDC-140342]	-2.342%	
O=C(/C=C/c1ccc(Cl)c(Cl)c1)NCCCCCN1CCCC(CNS(=O)(=O)c2ccc(F)cc2)C1 (stereo not drawn) [TCMDC-139596]	59.41%	
O=C(Cc1cccc(O)c1)NCC(Cc1ccc(O)cc1)c1ccccc1 (centres unmarked) [TCMDC-138482]	7.528%	
CCOc1ccc(N2CCN(CCCCNC(=O)c3ccc(NC(=O)c4ccc(Cl)cc4)cc3)CC2)c(OCC)c1 [TCMDC-138243]	4.088%	
Cc1ccc(NS(=O)(=O)c2cccs2)cc1-c1cccc(C(=O)Nc2ccc(F)cc2)c1 [TCMDC-133590]	-57.86%	
CN(C)Cc1cc2c(O)c(Cc3ccccc3)ccc2o1 [TCMDC-124091]	7.975%	
Cc1cc(C(=O)N(Cc2ccc(-c3ccc(CNCCc4ccc(S(C)(=O)=O)cc4)cn3)cc2)C(C)CN(C)C)ccc1[N+](=O)[O-] (centres unmarked) [TCMDC-141521]	51.26%	
O=C(/C=C/c1ccc(Cl)c(Cl)c1)NCCCCCN1CCC(CCNC(=O)/C=C/c2cc(C(F)(F)F)ccc2F)CC1 [TCMDC-140005]	-14.45%	
CN(CCCNc1ccc(C(=O)Nc2ccc(C(F)(F)F)cc2)cc1[N+](=O)[O-])Cc1ccccc1 [TCMDC-125682]	-31.17%	

SMILES	% Inhibition	% Inhibition (% Inhibition)
CC(C)N1CCC(N(Cc2ccc(-c3ccc(C(F)(F)F)cc3)cc2)C(=O)Cn2c(CCc3cccc(F)c3F)nc(=O)c3cccnc32)CC1 [TCMDC-136049]	118.8%	
CC(=O)Oc1c(C(=O)C2CCC(C(C)(C)C)CC2)c(OC(C)=O)c2ccccc2c1OC(C)=O (centres unmarked) [TCMDC-138179]	0.9625%	
CC(C)(C)c1cc(/C=C/C(=O)NC2CCC(CN3CCC(c4c[nH]c5ccccc45)CC3)CC2)cc(C(C)(C)C)c1O (centres unmarked) [TCMDC-139767]		105.4%
Cc1ccc(NC(=O)N2CCN(CCCCCNC(=O)/C=C/c3ccc(Cl)c(Cl)c3)CC2)cc1C [TCMDC-135732]	-3.92%	
COc1ccc(Cc2c(Cl)nc3nc(N)nc(N)c3c2C)c(OC)c1OC [TCMDC-137688]	14.16%	
O=C(/C=C/c1ccc(Cl)c(Cl)c1)NCCCCCN1CCC(NC(=O)c2cc(Cl)ccc2F)CC1 [TCMDC-135870]	-52.06%	
CC1(C)N=C(N)N=C(N)N1OCc1ccc2c(c1)OCO2 [TCMDC-131581]	47.46%	
CCn1c(-c2nonc2N)nc2c(-c3ccc(CO)o3)ncc(OCCCN)c21 [TCMDC-133807]	-40.81%	
COc1ccc(NC(=O)C2c3ccccc3C(=O)N(C3CCCC3)C2c2cccs2)c(OC)c1 (stereo not drawn) [TCMDC-125288]	-16.95%	
COc1ccc(CNCc2ccc(-c3cccc(-c4nc5ccc(C(F)(F)F)cc5[nH]4)c3)cc2)cc1 [TCMDC-132731]	-22.42%	
CC(C)(C)c1cc(/C=C/C(=O)NC2CCC(CN3CCC(c4c[nH]c5ccccc45)CC3)CC2)cc(C(C)(C)C)c1O (centres unmarked) [TCMDC-139757]		96.1%
CS(=O)(=O)Cc1ccc(Nc2ncc(Cl)c(Nc3cccnc3C(N)=O)n2)cc1 [TCMDC-134165]	-4.656%	
N#Cc1cccc(C(=O)Nc2cccc(-c3cccc(CN4CCNCC4)c3)c2)c1 [TCMDC-132660]	26.75%	
CCCCCCCN1CC[C@@H](CCCc2ccnc3ccc(OCCCCNC(N)=O)cc23)[C@@H](CC)C1 [TCMDC-139835]	110.9%	
O=C(Nc1cccc(-c2cc3ccccc3[nH]2)c1)C1CCN(Cc2ccccc2O)CC1 [TCMDC-124628]	-2.419%	
O=C(Nc1ccc(Cl)c(Cl)c1)Nc1ccccc1N1CCNCC1 [TCMDC-133727]	92.01%	
COc1ccc(-c2cccc(NC(=O)c3cccc(Cl)c3)c2)cc1CN1CCN(C)CC1 [TCMDC-132617]	28.66%	
CC(C)c1ccc(C2CCN(CCCCNC(=O)c3ccc(NC(=O)c4ccc(C(F)(F)F)cc4)cc3)CC2)c(O)c1 [TCMDC-138527]	105.5%	
COC(=O)c1cccc(NC(=O)NC2CCN(c3ccnc(Nc4ccc(OC)cc4)n3)C2)c1 (centres unmarked) [TCMDC-133618]	-6.04%	
NC(N)=Nc1nc(-c2ccc(NCc3ccc(CNc4cccc(-c5csc(N=C(N)N)n5)c4)cc3)cc2)cs1 [TCMDC-140699]	83.03%	
Cc1nc(N)nc(N)c1OCc1ccc(Cl)c(Cl)c1 [TCMDC-131718]	-2.553%	
N#Cc1ccc(CN2CCC(Oc3ccc(NC(=O)c4cccs4)cc3)CC2)cc1 [TCMDC-133953]	32.19%	
N#Cc1cc(C(=O)Nc2ccccc2)c(N)nc1SCC(=O)Nc1ccc(Br)cc1 [TCMDC-124873]	-53.64%	
O=C(Cc1cnc[nH]1)Nc1ccc(-c2cccc(-c3nc4ccc(F)cc4[nH]3)c2)cc1 [TCMDC-136941]	11.61%	

SMILES	% Inhibition	% Inhibition (% Inhibition)
COC(=O)Nc1cc(C(F)(F)F)ccc1N1CCCC(NS(=O)(=O)c2ccc(C(C)(C)C)cc2)C1 (centres unmarked) [TCMDC-134158]	-30.72%	
CCCc1cc(Cc2cnc(N)nc2N)cc2c1OC(C)(C)C2 [TCMDC-138049]	-0.08597%	
Cn1nc(C(F)(F)F)cc1-c1ccc(C(=O)Nc2ccc3c(c2)CNCC3(C)C)s1 [TCMDC-141916]	39.68%	
Cc1cc(NC(=O)c2cccs2)ccc1OC1CCN(Cc2ccc(C#N)cc2)CC1 [TCMDC-133954]	61.72%	
O=C(Nc1ccc(Br)c(Cl)c1)c1cc([N+](=O)[O-])cc2cn[nH]c12 [TCMDC-123693]	77.61%	
N=C1C=C(N)C(=O)c2ccccc21 [TCMDC-141992]	106.9%	
CN1CCN(c2ccnc3ccc(NC(=O)Nc4cccc5c(Br)cccc45)cc23)CC1 [TCMDC-139347]	3.223%	
O=C(NC1CCCCN(Cc2ccccc2O)C1)c1cccc(C(F)(F)F)c1 (stereo not drawn) [TCMDC-141743]	0.3319%	
COc1ccc2sc(CNCCCNc3cc(=O)c4ccccc4[nH]3)c(Cl)c2c1 [TCMDC-140334]	-8.727%	
N#Cc1ccc(NC(=O)c2ccc(C(=O)NCCCCN3CCC(c4ccc5c(c4OCCOC4CCCCO4)CCCC5)CC3)cc2)cc1 (stereo not drawn) [TCMDC-138789]	80.58%	
CCCCCCCN(Cc1ccc(OC(C)(C)C(=O)OCC)cc1)C(=O)Nc1ccccc1OCC [TCMDC-137534]	46.34%	
O=C(Nc1cccc(-c2cccc(F)c2)c1)C1CCN(Cc2ccc(O)cc2)CC1 [TCMDC-124688]	48.55%	
CC(C)(C)c1ccc(S(=O)(=O)Nc2ccccc2Cn2nc(N3CCNCC3)ccc2=O)cc1 [TCMDC-132579]	45.07%	
COc1ccc(NC(=O)Nc2nc3ccccc3s2)cc1N1CCN(C)CC1 [TCMDC-139872]	-6.741%	
COc1c(C2CCN(CCCCNC(=O)C=Cc3ccccc3C(F)(F)F)CC2)ccc2c1CCCC2 [TCMDC-135279]	85.89%	
N#CC(c1ccc(Cl)cc1)c1ccc2c(C(F)(F)F)cc(C(F)(F)F)nc2n1 (centres unmarked) [TCMDC-124176]	9.763%	
Fc1ccc(-c2oc(C3CCN(CCc4ccc(-c5nc(=S)o[nH]5)cc4)CC3)nc2COCC(F)(F)F)cc1 [TCMDC-138124]	11.59%	
COc1ccc(CN2CCC2=O)c(OC)c1 [TCMDC-132118]	45.15%	
COc1ccc(NC(=O)Nc2cccc(-c3cccc(-c4nc5ccccc5[nH]4)c3)c2)cc1 [TCMDC-133246]	-3.32%	
O=C(Nc1cccc(Cl)c1N1CCOCC1)C(Cl)(Cl)Cl [TCMDC-124993]	8.6%	
O=c1cc(NCCCNCc2cn(S(=O)(=O)c3ccccc3)c3ccccc23)[nH]c2ccccc12 [TCMDC-140361]	89.9%	
CCCCN1CCN(c2cc(NS(=O)(=O)c3cccc(C(=O)Nc4ccc(C(F)(F)F)cc4)c3)ccc2OC)CC1 [TCMDC-141779]	-16.75%	
CC1(CCCCN2CCC(Cc3ccccc3)CC2)C(=O)Nc2ccccc21 (stereo not drawn) [TCMDC-140796]	0.5554%	

From publication PMC4552634, “A New Set of Chemical Starting Points with Plasmodium falciparum Transmission-Blocking Potential for Antimalarial Drug Discovery” (PLoS ONE, 2015)
